IL-1B inflam inh: inhibitors of inflammasome signaling (IL-1 beta secretion). activity change, % at 57.5 µM. THP-1 LPS/ATP IL-1B secretion, AlphaLISA, 16 h; hits give low values. hit rate 4.7% among 360,000; in the data active = activity change below about -50%; inconclusive = mostly about -30% to -49%
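Secreted IL-1B measured by AlphaLISA bead assay after 16 h compound exposure of THP-1 cells; compounds (final up to 57.5 uM) added 1 h before LPS (250 ng/mL) and ATP (1.25 mM) stimulation; lower signal means less secretion.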
TDP1 cell CPT: growth inhibition of DT40 Tdp1-/-;hTDP1 cells with camptothecin (screen for TDP1 inhibitors) | Potency, µM (highest dose often 46.2 µM), hits mostly inhibitors | hit rate 12% among 420,000 | chicken DT40 Tdp1-/-;hTDP1 cells + 20 nM CPT, ATP luminescence, 48 h; also: nearly all actives have a fitted effect of over 55% in size
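Chicken DT40 Tdp1-/- cells stably complemented with human TDP1 were seeded at 400 cells/well in medium containing 20 nM camptothecin, exposed to pin-transferred compounds, and grown at 37 °C for at least 48 hr. Viability was read as ATP luminescence.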
HT1080-NT tox: kills 2HG-producing HT-1080-NT fibrosarcoma cells; hit rate 1.6% among 360,000; HT-1080-NT fibrosarcoma viability, CellTiter-Glo ATP luminescence, 48 h; Potency, µM (series often up to 46.1 µM), usual class: cytotoxic;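 also: NT is the 2HG producing partner of a matched IDH1 knockdown line; nearly all actives have a fitted effect of over 55% in size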
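Luminescent CellTiter-Glo readout after 48 hours of compound exposure at 37 degrees C defined viability of HT-1080-NT cells. Activity was normalized to DMSO wells and cell-free media wells; concentration-response curves were fitted and assigned curve classes.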
HT1080 IDH1KD tx: kills HT-1080 cells with IDH1 knockdown; HT-1080 IDH1 knockdown viability, ATP luminescence, 48 h; AID 686971; hit rate 2% among 360,000; Potency, µM (titrated, usually from 46.1 µM), actives largely listed as cytotoxic
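IDH1KD HT-1080 cells, 750/well, RPMI + 5% FBS; compound pinned after 2 h settling; 48 h, 37 °C; CellTiter-Glo luminescence; % activity normalised to DMSO and no-cell wells; curves fitted, classed by r2 and efficacy.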
TDP1 cell noCPT: qHTS for Inhibitors of human tyrosyl-DNA phosphodiesterase 1 (TDP1): qHTS in cells in absence of CPT; DT40 Tdp1-/- hTDP1 cells, no CPT, ATP luminescence, 48 h; Potency, µM (doses to about 46.2 µM), usual class: inhibitors; hit rate 15% among 420,000; AID 686978, 2013; also: nearly all actives have a fitted effect of over 55% in size
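Luminescent ATP content (CellTiter-Glo) served as the growth readout. Knockout chicken DT40 cells expressing human TDP1 were exposed to compounds without camptothecin for a minimum 48 hr at 37 °C.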
Hits are given with their value; n = inactive; u = inconclusive; x = no result given; ! = a repeat was not active; [ ] = remark or other dose. In the library only some 19% were active in any assay of this set; here they are far more common. Unless noted, calls follow the shape of the dose curve; as a rule, active = well fitted curve in the direction sought with a large enough effect; inconclusive = small, poorly fitted or top-dose-only effect, or another doubt; inactive = no such curve, though single readings can be large; an effect the other way counts as inactive or inconclusive.

SMILES	IL-1B inflam inh	TDP1 cell CPT	HT1080-NT tox	HT1080 IDH1KD tx	TDP1 cell noCPT
COC(=O)C1=C(c2ccc(OC)c(OC)c2)C[C@@H]2CC[C@H]1N2C(=O)NC1Cc2ccccc2C1	n	u	n	n	n
O=C(c1cc(=O)[nH]c2ccc(Br)cc12)N1CCC2(CC1)OCCO2	n	u	n	n	n
CNc1ccc2nc3ccccc3[n+](C)c2c1	n	1.2µM	21µM	15µM	0.73µM
CCC(=Nc1ccc2c(c1)CCC2)c1c(O)n(-c2ccc(OC)cc2)c(=O)[nH]c1=O	n	20.6µM	n	n	14.6µM
CC(=O)OC1CC[C@]2(C)C(CCC3C2CC[C@]2(C)C(C4=CC(=O)OC4)C(OC(C)=O)CC32O)C1 (stereo partly drawn)	x	n	x	x	u
Cc1cccc(OC(=O)N2CCOCC2)c1	n	n	n	n	n
COC(=O)C1=C(c2c(C)noc2C)C[C@@H]2CC[C@H]1N2C(=O)NC(C)C	n	n	n	n	n
COC1CC2C=C(C)C=CC=CC(=O)NC(c3ccccc3)CC=CCCC(O)CC(=O)C2=C1O (stereo not drawn)	-112.6	0.461µM	1.84µM	1.64µM	0.517µM
[O-][n+]1onc2c1CCC1N(O)CCC21O (stereo not drawn)	n	n	n	n	n
Cc1ccc(OCCOc2cccc(C=C3C(=O)NC(=O)NC3=O)c2)c(C)c1	n	u	n	n	u
CCOC(=O)CCCc1cc[c]([Sb](=[O])([OH])[OH])cc1	x	n	x	x	n
COc1cccc(C2CC3C(=O)C=CC2N3Cc2ccccc2)c1 (stereo not drawn)	u	20.6µM	n	n	16.4µM
Cc1ccc(N2Cc3ccccc3C2=N)cc1[N+](=O)[O-]	n	n	n	n	n
CC[C@]1(O)CC(O[C@@H]2CC(N(C)C)C(O)C(C)O2)c2c(cc3c(c2O)C(=O)c2c(O)ccc(O)c2C3=O)C1C(=O)OC (stereo partly drawn)	x	1.46µM	x	x	1.3µM
CC1c2ccccc2-n2nncc2CN1C (stereo not drawn)	n	n	n	n	n
COC(=O)C1=C(c2cccc(OC)c2OC)C[C@@H]2CC[C@H]1N2C(=O)NCC1CC1	n	n	n	n	x
COC(=O)COc1cc(Cl)c(Cl)cc1Cl	x	n	x	x	n
CCc1cc(-c2cnnn2Cc2ccc3ccccc3c2)ccc1-c1cn(CC(C)C)nn1	n	25.9µM	n	n	20.6µM
Nc1nnc(Sc2ncccc2[N+](=O)[O-])s1	n	u	n	n	16.4µM
C/C(=N\Nc1ccccc1)c1c(O)n(-c2ccccc2)c(=O)[nH]c1=O	x	n	u	4.6µM	n
C=CCn1c(O)c(C(CC)=Nc2ccccc2NC(C)=O)c(=O)[nH]c1=O	n	n	n	n	n
O=C1NC(=O)C(Sc2ccccc2[N+](=O)[O-])C(=O)N1	n	u	n	n	u
C/C=C1/C[C@@H](C)[C@](O)(CO)C(=O)OCC2=CCN3CC[C@@H](OC1=O)[C@@H]23	n	u	n	n	u
O=C(NCCN1CCC2(CC1)C(=O)NCN2c1cccc(F)c1)c1ccc2ccccc2c1	u	u	14.6µM	20.6µM	u
CN1CCN(c2ccc3c(c2)S(=O)(=O)c2ccccc2C3=O)CC1	n	u	n	n	u
SMILES	IL-1B inflam inh	TDP1 cell CPT	HT1080-NT tox	HT1080 IDH1KD tx	TDP1 cell noCPT
CCC1C2CC3C4N(C)c5ccccc5[C@]45CC(C2C5O)N3C1O (stereo partly drawn)	x	0.461µM	x	x	0.366µM
OCCN(CC#CC(O)(c1ccccc1)C1CCCC1)CCO (stereo not drawn)	n	n	n	n	n
COCC(=O)N1CCC2(CCCN(Cc3ccncc3)C2)CC1	x	n	x	x	n
COc1ccc(CCNc2oc(-c3ccc(OC)c(OC)c3)nc2P(=O)(OC)OC)cc1OC	n	n	n	n	u
COc1ccc(CCNC(=O)c2ccc3c(c2)CCN3S(=O)(=O)c2ccc(C)cc2)cc1OC	x	21µM	x	x	13µM
COc1cc(/C=C/c2nc3ccccc3c(=O)n2-c2ccc(O)cc2)ccc1O	-65.3	u	16.4µM	18.4µM	u
Cc1ccc(C)c(N2CCN(c3ncnc4onc(C)c34)CC2)c1	x	u	x	x	13µM
CC(=O)c1ccc2c(c1)C1C(Cl)C(Sc3ccccc3[N+](=O)[O-])CC1C(c1ccccc1[N+](=O)[O-])N2 (stereo not drawn)	n	10.3µM	n	n	13µM
CC(=O)OC1C2CCC1C(N1CCCCC1)CC2 (stereo not drawn)	n	n	n	n	n
COc1ccc(/C=C/C(=O)NC(=S)NCCc2ccc(OC)c(OC)c2)cc1	n	u	11.2µM	10µM	u
CC(C)(OOC1(c2ccccc2)NC(=O)c2ccccc21)c1ccccc1 (stereo not drawn)	n	u	n	n	18µM
O=C(CCS(=O)(=O)c1ccc(Cl)cc1)Nc1cccc(S(=O)(=O)N2CCCCCC2)c1	n	u	n	n	u
O=C(c1ccco1)N1CCC2(CC1)CN(Cc1ccncc1)C2	x	n	x	x	n
COC(=O)[C@H]1[C@H]2C[C@@H]3c4[nH]c5cc(OC)ccc5c4CCN3C[C@H]2C[C@@H](OC(=O)/C=C/c2cc(OC)c(OC)c(OC)c2)[C@@H]1OC	n	u	u	u	13µM!
COc1cccc(C(=O)NCc2nc(-c3cccc(NC(=O)c4ccoc4C)c3)oc2C)c1	x	n[9.04 µM]	x	x	u
CCOC(=O)c1ccc(N=C(CC)c2c(O)n(C)c(=O)n(C)c2=O)cc1	n	u	n	n	18.4µM
C/C(=N\Nc1ccccc1)c1c(O)n(C)c(=O)n(C)c1=O	n	n	u	u	n
COC(=O)C1=C(c2ccc(-c3ccccc3)c(F)c2)C[C@@H]2CC[C@H]1N2C(=O)N1CCCC1	-69.3	1.64µM	n	n	1.16µM
O=c1c2ccccc2[nH]c(=S)n1-c1ccc2c(c1)OCCO2	n	n	n	n	n
COCCn1c(SCc2ccccc2Cl)nc2c1c(=O)[nH]c(=O)n2C	n	u	n	n	u
CCSc1nnc(NC(=O)c2cccn(Cc3ccccc3Cl)c2=O)s1	x	n	x	x	n
CCN(CC)S(=O)(=O)c1cc(NC(=O)C(C)N2CC=C(c3ccccc3)CC2)ccc1C (stereo not drawn)	-58.3	8.2µM	n	n	6.51µM
CC(Oc1ccc(Cl)cc1Cl)C(=O)Nc1ccc(S(=O)(=O)Nc2cnc3ccccc3n2)cc1 (stereo not drawn)	n	u	n	n	26µM
Cc1ccccc1-c1nn2c(=O)cc(CN3CCN(C(=O)COc4ccccc4Cl)CC3)nc2s1	x	18.4µM	x	x	8.2µM
NC(=NCc1ccc(Cl)cc1)SCCCc1cnc[nH]1	x	21.1µM	x	x	u
c1cnc2ccc(C(c3nnnn3C3CCCCC3)N3CCN(C4CCCCC4)CC3)cc2c1 (stereo not drawn)	n	13µM	n	n	13µM
CN(C)C1C(=O)C(C(N)=O)=C(O)[C@@]2(O)C(=O)C3=C(O)c4c(O)ccc(Cl)c4[C@](C)(O)C3CC12 (stereo partly drawn)	x	16.4µM	x	x	18.4µM
COc1ccc(NC(=O)Nc2cccc3c2O[C@H](CN(C)C(=O)NC2CCCCC2)[C@@H](C)CN([C@H](C)CO)C3=O)cc1	u	u	n	n	u

High-throughput results from PubChem.
